Results: the supplement of paper PMC13380429

System: Vero E6 infected with SARS-CoV-2
Experiment: inhibition of SARS-CoV-2 cytopathic effect; higher = more antiviral protection, active = above 15
Details: 48 h

Measured: inhibition of SARS-CoV-2 cytopathic effect

CN(C)CC[C@H](CSc1ccccc1)Nc1ccc(S(=O)(=O)NC(=O)c2ccc(N3CCN(Cc4ccccc4-c4ccc(Cl)cc4)CC3)cc2)cc1[N+](=O)[O-]
inactive: 1 nM -0.41% | 8.33 nM -0.39% | 100 nM -6.74% | 833.33 nM -16.3% | 10000 nM -20.2%

CN(CCOc1ccc(-c2ccc3c(c2)OCO3)cc1C(C)(C)C)CC(=O)O
inactive: 1 nM 1.26% | 8.33 nM -3.67% | 100 nM -6.89% | 833.33 nM -0.1% | 10000 nM -1.31%

O=C1NC(c2cccc([N+](=O)[O-])c2)=CCN1c1ccccc1O [icilin]
inactive: 1 nM -1.18% | 8.33 nM 2.89% | 100 nM 1.15% | 833.33 nM 0.66% | 10000 nM 0.77%

COCCN1CCN(Cc2ccc(-c3n[nH]c4c3C(=O)c3c(NC(=O)NN5CCOCC5)cccc3-4)cc2)CC1
inactive: 1 nM 0.81% | 8.33 nM -16.4% | 100 nM 0.61% | 833.33 nM 2.47% | 10000 nM 9%

CC1(C)S[C@@H]2[C@H](N3C(=O)[C@@H](c4ccccc4)NC3(C)C)C(=O)N2[C@H]1C(=O)O [hetacillin]
inactive: 1 nM -0.32% | 8.33 nM 0.69% | 100 nM 0.82% | 833.33 nM 2.11% | 10000 nM 2.77%

O=C(O)C(O)Cc1ccc(O)c(O)c1 (stereo not given) [sodium-danshensu]
inactive: 1 nM 1.07% | 8.33 nM -0.48% | 100 nM 2.17% | 833.33 nM -0.61% | 10000 nM -1.7%

CC1Cc2ccccc2N1NC(=O)c1ccc(Cl)c(S(N)(=O)=O)c1 (stereo not given) [indapamide]
inactive: 1 nM 0.88% | 8.33 nM 2.8% | 100 nM 0.11% | 833.33 nM 1.3% | 10000 nM 1.05%

COc1ccc(CN2CCN(C(c3ccc(F)cc3)c3ccc(F)cc3)CC2)c(OC)c1OC [lomerizine]
inactive: 1 nM 1.2% | 8.33 nM -4.42% | 100 nM -2.46% | 833.33 nM -4.97% | 10000 nM -3.64%

CCC(CC)(NC(=O)C(C)C)C(=O)N[C@@H](CCCNC(=N)N)C(=O)NC1(C(=O)NC(c2ccc(F)cc2)c2ccc(F)cc2)CCCC1
inactive: 1 nM -0.92% | 8.33 nM -1.15% | 100 nM -1.6% | 833.33 nM 0.7% | 10000 nM -3.48%

CN(Cc1ccccc1)C(=O)[C@H](Cc1ccc2ccccc2c1)NC(=O)[C@@H]1C[C@@H](O)CN1C(=O)c1cn(C)c2ccccc12
inactive: 1 nM 1.18% | 8.33 nM 4.31% | 100 nM 3.48% | 833.33 nM 1.69% | 10000 nM 1.87%

O=S(=O)(O)NC1CCCCC1 [cyclamic-acid]
inactive: 1 nM -3.13% | 8.33 nM 1.15% | 100 nM 1.07% | 833.33 nM 0.19% | 10000 nM -3.53%

CCN(c1cc(C#CCN2CCOCC2)cc(C(=O)NCc2c(C)cc(C)[nH]c2=O)c1C)[C@H]1CC[C@H](N(C)CCOC)CC1
inactive: 1 nM -1.56% | 8.33 nM -1.99% | 100 nM 3.36% | 833.33 nM -2.9% | 10000 nM -5.69%

CCCCCCCC/C=C/C(=O)O [trans-2-undecenoic-acid]
inactive: 1 nM 0.16% | 8.33 nM -0.12% | 100 nM 1.42% | 833.33 nM 1.97% | 10000 nM 1.5%

CCc1cncnc1N1CCN(Cc2nc3cc(C(F)(F)F)ccc3[nH]2)CC1
inactive: 1 nM 1.34% | 8.33 nM -0.7% | 100 nM 1.45% | 833.33 nM 8.5% | 10000 nM -4.66%

CO[C@H]1CC[C@@H](C(=O)c2ccc3nc4c(cc3c2)CCCO4)CC1
inactive: 1 nM -1.37% | 8.33 nM 0.02% | 100 nM -1.45% | 833.33 nM -0.98% | 10000 nM -2.81%

CC(=O)N[C@@H](CS)C(=O)O [acetylcysteine]
inactive: 1 nM 1.87% | 8.33 nM 1.77% | 100 nM 3.98% | 833.33 nM 1.93% | 10000 nM 3.74%

N[C@@H](Cc1cc(-c2ccc(Cl)cc2Cl)cc(CP(=O)(O)O)c1O)C(=O)O
inactive: 1 nM 0.73% | 8.33 nM 2.24% | 100 nM 2.7% | 833.33 nM 2.63% | 10000 nM 2.27%

CC(C)Oc1ccc(-c2nc(-c3cccc4c3CC[C@@H]4NCCO)no2)cc1C#N [ozanimod]
active: 10000 nM 59.2%
inactive: 1 nM -1.23% | 8.33 nM -0.27% | 100 nM 2.87% | 833.33 nM 0.63%

O=C(O)Cn1c(C(=O)Nc2nc(-c3ccccc3Cl)cs2)cc2ccccc21
inactive: 1 nM 0.3% | 8.33 nM -0.21% | 100 nM 0.61% | 833.33 nM -0.36% | 10000 nM -0.66%

O=C(/C=C/c1cccnc1)NCCCCC1CCN(C(=O)c2ccccc2)CC1
inactive: 1 nM 3.22% | 8.33 nM -5.64% | 100 nM -20.3% | 833.33 nM -24.1% | 10000 nM -24.5%

O=C(O[C@@H]1Cc2c(O)cc(O)cc2O[C@@H]1c1cc(O)c(O)c(O)c1)c1cc(O)c(O)c(O)c1 [epigallocatechin-gallate-(-)]
inactive: 1 nM -3.81% | 8.33 nM 2.17% | 100 nM 0.79% | 833.33 nM 1.05% | 10000 nM 0.98%

O=C1CN(/N=C/c2ccc([N+](=O)[O-])o2)C(=O)N1 [nitrofurantoin]
inactive: 1 nM -0.06% | 8.33 nM -0.32% | 100 nM 0.43% | 833.33 nM 0.55% | 10000 nM 1.5%

C[n+]1c2cc(N)ccc2cc2ccc(N)cc21.Nc1ccc2cc3ccc(N)cc3nc2c1 [acriflavine]
inactive: 1 nM 2.32% | 8.33 nM 1.62% | 100 nM 1.04% | 833.33 nM -1.18% | 10000 nM -12.9%

CC(C)c1cc2c(cc1S(=O)(=O)O)[C@@]1(C)CCC[C@@](C)(C(=O)O)[C@@H]1CC2 [ecabet]
inactive: 1 nM -2.02% | 8.33 nM 0% | 100 nM -1.76% | 833.33 nM 0.14% | 10000 nM -0.11%

O=C(Nc1ccccc1)N1CCC(Cc2cnc3ccccc3c2)CC1
inactive: 1 nM -0.99% | 8.33 nM -0.47% | 100 nM 0.72% | 833.33 nM -0.2% | 10000 nM -1.47%

CN1CCN(C(=O)C2C(C(=O)O)[C@H]3CC[C@@H]2O3)CC1 (stereo not given in full)
inactive: 1 nM -1.86% | 8.33 nM 0.2% | 100 nM 0.49% | 833.33 nM 0.2% | 10000 nM -0.43%

O=c1ccc2ccccc2o1 [coumarin]
inactive: 1 nM -0.97% | 8.33 nM -0.94% | 100 nM -1.66% | 833.33 nM 1.9% | 10000 nM -0.9%

CC(=O)N[C@@H](CC(=O)O)C(=O)N[C@@H](CCC(=O)O)C(=O)O [spaglumic-acid]
inactive: 1 nM -1.79% | 8.33 nM -1.97% | 100 nM -2.69% | 833.33 nM -1.39% | 10000 nM -1.24%

Cc1cccc(NC(=O)N[C@@H]2N=C(c3ccccc3)c3ccccc3N(C)C2=O)c1
inactive: 1 nM -0.47% | 8.33 nM 1.7% | 100 nM 0.28% | 833.33 nM 0.31% | 10000 nM 0.03%

CN1CCN(c2ccc(C(=O)Nc3n[nH]c4ccc(Cc5cc(F)cc(F)c5)cc34)c(NC3CCOCC3)c2)CC1 [entrectinib]
inactive: 1 nM 4% | 8.33 nM 2.95% | 100 nM -2.01% | 833.33 nM -2.36% | 10000 nM -12.4%

C[C@@H]1C(=O)O[C@H]2C[C@@]34[C@H]5C[C@@H](C(C)(C)C)[C@]36[C@@H](OC(=O)[C@@H]6O)O[C@@]4(C(=O)O5)[C@]21O [Ginkgolide A]
inactive: 1 nM 3.54% | 8.33 nM 2.25% | 100 nM 2.7% | 833.33 nM 1.3% | 10000 nM -1.89%

C/C=C/C[C@@H](C)C(=O)[C@H]1C(=O)N[C@@H](C(C)C)C(=O)N(C)CC(=O)N(C)[C@@H](CC(C)C)C(=O)N[C@@H](C(C)C)C(=O)N(C)[C@@H](CC(C)C)C(=O)N[C@@H](C)C(=O)N[C@H](C)C(=O)N(C)[C@@H](CC(C)C)C(=O)N(C)[C@@H](CC(C)C)C(=O)N(C)[C@@H](C(C)C)C(=O)N1C [valspodar]
inactive: 1 nM -5.19% | 8.33 nM -0.88% | 100 nM -1.83% | 833.33 nM 0.22% | 10000 nM 8.33%

O=C1OCCN1/N=C/c1ccc([N+](=O)[O-])o1 [furazolidone]
inactive: 1 nM 2.49% | 8.33 nM 3.22% | 100 nM 2.2% | 833.33 nM 1.08% | 10000 nM 0.23%

CO[C@H]1/C=C/O[C@@]2(C)Oc3c(C)c(O)c4c(O)c(c(/C=N/N5CCN(C)CC5)c(O)c4c3C2=O)NC(=O)/C(C)=C\C=C\[C@H](C)[C@H](O)[C@@H](C)[C@@H](O)[C@@H](C)[C@H](OC(C)=O)[C@@H]1C [rifampin]
inactive: 1 nM -3.64% | 8.33 nM -3.69% | 100 nM -2.5% | 833.33 nM -3.32% | 10000 nM -1.54%

O=C(NCc1ccc(F)cc1)N1CCN2C(=O)OC(c3ccccc3)(c3ccccc3)[C@@H]2C1 (racemic)
inactive: 1 nM 1.17% | 8.33 nM 1.29% | 100 nM 3.05% | 833.33 nM 3.22% | 10000 nM -6.01%

Oc1cccc2cccnc12 [oxyquinoline]
inactive: 1 nM -1.21% | 8.33 nM -0.58% | 100 nM 0.04% | 833.33 nM 2.84% | 10000 nM -0.31%

Cn1c(C#N)ccc1-c1ccc2c(c1)C(C)(C)OC(=S)N2 [tanaproget]
inactive: 1 nM 3.59% | 8.33 nM 4.95% | 100 nM 0.34% | 833.33 nM 3.55% | 10000 nM 1.06%
